Results published in the supplement of paper PMC6555819.

Test system: VDR:RXRa (NR concentration 270 nM, RXRa partner concentration 90 nM)
Assay: PBM binding z-score (relative to random genomic background probes); higher = stronger binding; sequences stand for … in GC…GCGATTGACAGCGTAGAATGAAGG
Experimental: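 Protein-binding microarray (Agilent 4x180K custom design, double-stranded 60-nt probes: 5' GC cap, 34-nt variable region, 24-nt constant primer region; full probe sequence given). Purified or IVT nuclear receptor:RXRα heterodimers (3:1 NR:RXRα, mostly 270:90 nM) or homodimers were incubated for 1 h in PBS with 2% milk and no ligand, then detected with Alexa488 antibodies. Fluorescence from o1-orientation probes (~5 replicates averaged) was converted to z-scores against 500 random hg19 background probes. Variable regions are seed direct-repeat (DR0–DR5) sites, all their single-nucleotide variants and half-site ablations.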

| Sequence | PBM binding z-score |
| --- | --- |
| CTACCAAGGTGATCAAGGTCGTTGATTACTATTC | 5.3 |
| CGTCCAAGTTCAACTAAGGTAACGTAAAGCACGC | 4.16 |
| ACTAGCAGGCCACGGGTCACTCAAGATTAGTCCG | 1.2 |
| AATACAGGGTCACTAGTCCAGAGTAGGTACGAAT | 4.05 |
| GCTAGCAGGCCCTTTGGGTCACTCAATGACGGGC | -0.206 |
| TCTATTAGTTGATTAGGGCCACCGAAACAGCGGA | 0.782 |
| ACAGAGAGGTGAGTGAAGGTAACTCAGCTGGACG | 0.13 |
| TGATATAGGTAAAAGGTGAAAGTCGGTGTGGTAA | 1.33 |
| TAGACAGGGTCAAAGGCCAGAGTACGAATGTCGA | 4.73 |
| ATTCAAAGTTCATCTAGGTAACGTAAGATATGCT | 4.93 |
| ATATGTAGGTTATCGGGTCATTCAGTTTGCGCAT | 5 |
| TCTTGTAGATCAACACGAGGTTAAGAAAGATCGA | 0.895 |
| TCTAGTTGGTCACGGCGGTCACACACGACGGGTA | 1.82 |
| ATCCCTAGGTAAGACTCAGTTCAGTGAAGAACGC | 1.05 |
| CCGACTGGGTCAAGGTTACCATAACGCACAGCCA | 2.05 |
| GCTTGTAGATCAAGGCTAAGAAAGACTAAGCTAA | -0.679 |
| AGAGTGAGGTTATACGTAGATCAGGGAAGAAAGT | 1.6 |
| CGAACGAGGTCAAGGACAGTGAATCTCCGCACGC | 5.09 |
| AGAGCGAGGGCAATGAGTTGATAGCACGGGTGGC | 4.97 |
| CCTAGCAGGCCGATCTGGGTCACTCAAGGCTTGA | 0.114 |

| Sequence | PBM binding z-score |
| --- | --- |
| CCTACTGGGCCACGAAAGGTCGTTGATTCAGTGA | 1.74 |
| CAACCTAGGTCAGGGCCAGTATAGGAGGAACGTT | 0.746 |
| TCTATTAGTTGAAGGGCAAGCGACGAGTCCGTTT | 0.979 |
| GCTTGTAGATCAAGGTCAAGAAAGACTAAGCTAA | 2.67 |
| GCTATTAGATGAAAGGGCAACCGAATGATTCTCG | 0.125 |
| TATACAGGGTCAAAGCCCAGAGTACGAATGTCGA | 4.41 |
| ATCTCTAGGTAACCAAGTTCACTGAATGCCGAAC | 5.34 |
| ACTTACTGGTCAACGAGGTTATAGCACGCGTATA | 5.15 |
| CCAGACAGGTGAAAGGTAATTCAGTCTGGTACGC | 0.632 |
| CCTACTGGGCAATCAGGTCATTGATATCAACGTT | 2.83 |
| TAGCCTAGCTCATGCGGGCCAGTATAGTGTCGGC | -1.1 |
| CCTACTGGGCCATGAGGTCATTGATATCAACGTT | 4.43 |
| ACTAGTTGGTCAGCTGAGGGCACACACAATTCGG | 1.2 |
| CCTAGTTGGTCAGGAGGTAACACACCGGATATGA | 0.461 |
| ACTAGTTGGTTAGCTGAGGTCACACACAATTCGG | 4.03 |
| CCTATTAGTTGACCATAAAGGCAACCGAAGCTCG | 0.841 |
| CTCGAAAGGTCGTGCTCAGCTGAGTATACCAAAC | 3.17 |
| CCAAACAGGTGAGAAGGTAACTCAGCCTCGATTA | -0.0119 |
| TCTGCTAGGTCAACGATGGTCAACTAATCTGCTA | 2.27 |
| AGTCAAAGTTCAGGATGAGGTAACGTAAAGCACG | 2.88 |
